Assay outcomes: PubChem, National Center for Advancing Translational Sciences (NCATS)
Shown are actives, neighbours in structure and some others; about 2.4% of the full set was active somewhere.
Rango release inh = inhibitors of RanGTP-induced Rango-importin beta complex dissociation. O95149+P62826. Biochemical FRET Rango-importin beta, RanGTP-induced dissociation. Potency, µM (titrated, usually from 46.1 µM), inactives show top-dose activity change, negative = inhibition. AID 540253. 340,000 compounds, 0.071% hits; further: % of control where 0% means no effect; nearly all actives have a fitted effect of over 45% in size
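Rango FRET biosensor (snurportin-1 IBB flanked by N-terminal EYFP and C-terminal CFP10) at 0.1 uM, with 0.25 uM importin beta in PBS, 1mM DTT, 0.02% Tween-20, 0.1% BSA. 0.6 uM Ran, 2mM GTP and 0.2 uM RCC1 were then added for 45 min at room temperature. Inhibition read as loss of FRET rise.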
Rango-impB inh = Rango-importin beta binding inhibition; Potency, µM (doses to about 92.2 µM), without a hit: at the top dose inhibition of complex formation; Q14974; 340,000 compounds, 0.031% hits; Rango CFP/YFP FRET sensor + importin beta, 45 min;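 further: 0% = DMSO wells and 100% = buffer wells lacking importin beta; nearly all actives have a fitted effect of over 15% in size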
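FRET biosensor (snurportin 1 IBB flanked by EYFP and cerulean), 50 nM, with compound 5 min, then 0.125 microM importin beta in PBS, 1 mM DTT, 0.02% Tween-20, 0.1% BSA. CFP/YFP ratio read after 45 min at room temperature; pre-read flags interference.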
PTAP TSG101 blk = blocks PTAP/TSG101 interaction to inhibit HIV-1 budding | Q99816 | Fluorescence polarization, FITC-PTAP peptide / Tsg101 binding | Potency, µM (titrated, usually from 115 µM), for the others: at the top dose activity change, negative = inhibition, usual class: inhibitors | 340,000 tested, under 10 active | AID 493005; active means well fitted inhibition curve with a large enough effect in the main read-out, with a control signal flat, not every such curve was filed as active; inconclusive means small, poorly fitted or top-dose-only effect, or effect the other way, or a change in a side signal; inactive means no such curve, though single readings can be large or run the other way; further: % of control where 0% means no effect
Target sequence (Q99816 whole entry, looked up): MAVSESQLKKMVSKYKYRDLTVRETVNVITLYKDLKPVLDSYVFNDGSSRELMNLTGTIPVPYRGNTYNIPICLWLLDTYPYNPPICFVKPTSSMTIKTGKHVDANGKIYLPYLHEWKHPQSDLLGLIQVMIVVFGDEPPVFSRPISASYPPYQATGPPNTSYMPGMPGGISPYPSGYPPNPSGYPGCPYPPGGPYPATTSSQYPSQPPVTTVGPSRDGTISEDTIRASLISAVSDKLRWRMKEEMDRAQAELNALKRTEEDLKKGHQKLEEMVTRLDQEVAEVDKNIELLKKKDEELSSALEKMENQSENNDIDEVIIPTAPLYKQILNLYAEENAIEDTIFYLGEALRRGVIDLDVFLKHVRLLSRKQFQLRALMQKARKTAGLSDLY
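Compounds were pin-transferred onto Tsg101 binding domain (10 uM final) in HEPES pH 7.5 buffer, then FITC-PTAP peptide was added at 50 nM final. After 20 min at RT, polarization reported peptide displacement across a qHTS concentration series.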
TDP1 block = inhibitors of human tyrosyl-DNA phosphodiesterase TDP1. Q9NUW8. recombinant TDP1, AlphaScreen DNA substrate cleavage. Potency, µM (top dose mostly 130 µM), without a hit: at the highest dose activity change, negative = inhibition, actives largely listed as inhibitors. 350,000 compounds, 0.28% hits. AID 485290; active means well fitted curve in the direction sought with a large enough effect; inconclusive means small, poorly fitted or top-dose-only effect, or another doubt; inactive means no such curve, though single readings can be large; an effect the other way counts as inactive or inconclusive; further: on the % scale 0 is the no-effect control and ±100 the full control effect; nearly all actives have a fitted effect of over 40% in size
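AlphaScreen read-out: signal falls as enzyme removes the 3' tyrosine-FITC from a 5'-biotinylated DNA oligo (15 nM, 5 min, RT). Enzyme was E. coli-made recombinant Tdp1 at 1 nM, exposed to compound for 15 min beforehand; beads 10 ug/ml, 10 min.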
ClpP mod = qHTS Assay for Activators of ClpP; ATP-dependent Clp protease proteolytic subunit (Bacillus subtilis (strain 168)), P80244; purified B. subtilis ClpP, FRET peptide cleavage, 20 min; Potency, µM (doses to about 57.5 µM), for inactives: at the highest dose activity change, negative = active; 340,000 compounds, 1.9% hits; AID 651965, 2013; active means well fitted falling curve with a large enough effect; inconclusive means small, poorly fitted or top-dose-only effect; inactive means no such curve, though single readings can be large or run the other way; further: the source files actives as falling curves though it sought activators and does not explain the sign; nearly all actives have a fitted effect of over 65% in size
Target sequence (P80244 whole entry, looked up): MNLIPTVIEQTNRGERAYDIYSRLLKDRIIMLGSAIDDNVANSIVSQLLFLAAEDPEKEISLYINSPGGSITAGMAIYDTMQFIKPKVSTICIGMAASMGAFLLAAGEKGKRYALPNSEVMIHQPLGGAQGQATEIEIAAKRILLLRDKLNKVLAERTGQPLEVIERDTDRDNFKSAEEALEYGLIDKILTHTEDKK
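Buffer: 100 mM Tris/HCl pH8, 100 mM KCl, 0.05% low protease BSA, 2.5% glycerol, 0.01% Tween-20. ClpP 10 microg/mL final; 20 min RT; delta FRET normalized to ADEP and DMSO controls.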
ALOX12 inh = inhibitors of human 12S-lipoxygenase ALOX12; P18054; purified 12hLO, xylenol orange hydroperoxide absorbance; Potency, µM (series often up to 108 µM), without a hit: at the highest dose activity change, negative = inhibition, hits mostly inhibitors; 580,000 compounds, 1.1% hits; AID 1671190; active means well fitted curve in the direction sought with a large enough effect; inconclusive means small, poorly fitted or top-dose-only effect, or another doubt; inactive means no such curve, though single readings can be large; an effect the other way counts as inactive or inconclusive; further: on the % scale 0 is the no-effect control and ±100 the full control effect
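Hydroperoxide product was detected by ferrous iron/xylenol orange as the 573 to 405 nm absorbance ratio. Arachidonic acid at 40 uM (final) was turned over for 30 min at room temperature by 150 nM human 12hLO, pH 7.0 Hepes buffer, after 15 min compound preincubation.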
* hit, by the source's call; u = inconclusive; x = no result given; [ ] = another dose, or the depositor's remark. Unless noted, the call rests on the fitted dose curve. Potency means the concentration at half of the fitted maximal effect.

SMILES | Rango release inh | Rango-impB inh | PTAP TSG101 blk | TDP1 block | ClpP mod | ALOX12 inh
CCOc1ccc(-c2cc(C(=O)N3CCCC3)c3ccccc3n2)cc1 | 3% | 2% | -2% | 1% | 14µM* | x
O=C1NC2(CCN(C(=O)c3cccnc3)CC2)Oc2ccccc21 | x | x | x | x | x | -3%[176 µM]
Cc1oc(-c2cccc(NC(=O)C3CCCN(C)C3)c2)nc1CNC(=O)c1coc2c1C(=O)CCC2 (configuration not stated) | x | x | x | x | x | -7%
CNC(=O)c1cc[nH]c1C1CCCN(C(=O)CCc2nc3ccccc3s2)C1 (configuration not stated) | x | x | x | x | x | 20%
CCOC(=O)c1[nH]c2ccc(OCC)cc2c1NC(=O)CN1CCN(c2ccccn2)CC1 | -7% | 1% | -8% | 6% | 18µM* | 0%
COc1ccc(-c2nc(S(=O)(=O)c3ccccc3)c(N3CCCC3)o2)cc1 | x | x | x | x | -2% | 4.5µM*
COc1ccc(-c2nnc(NC(=O)C3CCCO3)s2)cc1 (configuration not stated) | 0% | 0% | -3% | -3% | 13µM* | 36%
COc1ccc2nc(-c3ccccc3)cc(C(=O)OCC(=O)NC3CC3)c2c1 | -10% | -1% | -4% | -11% | 10µM* | -1%
N#CC(c1ccccn1)(c1ncc(C(F)(F)F)cc1Cl)N1CCOCC1 (configuration not stated) | 3% | 3% | x | 2% | u | -3%
Cc1nc(N)c(C#N)c(-c2cccnc2)c1-c1ccccc1 | 1% | -2% | -2% | x | -22% | 0%
O=C1COc2ccc(Nc3ccc(C(F)(F)F)cc3)nc2CN1 | x | x | x | x | x | 1%[176 µM]
CN1C(=O)CS(=O)C12CCN(C(=O)C1(c3ccccc3)CC1)CC2 (configuration not stated) | x | x | x | x | x | 6%
O=[N+]([O-])c1c(N2CCCC(CO)C2)ccc2ncccc12 (configuration not stated) | x | x | x | x | x | -6%
Nc1nccnc1C(=O)Nc1ccc2ccccc2n1 | x | x | x | x | x | 10µM*
CCN1CCN(C(=O)c2ccc(N3CC4CC(C3)[C@H]3CCCC(=O)N3C4)nc2)CC1 (some centres not stated) | x | x | x | x | x | 29%
O=C(NCC1CC1)c1nc2c(o1)CCN(Cc1cccs1)CC2 | x | x | x | x | x | 42%[176 µM]
C/C(=N\NC(=O)c1cccc(C)c1)C1CC1 | x | x | x | x | x | 8%
CN(C)c1cccc(C(=O)N2CCC3(CC2)N=C(c2cccc(Br)c2)NO3)c1 | x | x | x | x | x | 2%
O=C(COC(=O)Cc1n[nH]c(=O)c2ccccc12)Nc1ccc2ccccc2c1 | x | x | x | x | x | 39%
CCOc1c(C)cc(-c2ncccc2O)cc1C | 0% | 1% | -1% | 1% | 28µM* | -14%
Cc1ccc(S(=O)(=O)c2nc(-c3ccco3)oc2SC(C)c2ccccc2)cc1 (configuration not stated) | x | x | x | -9% | -3% | u
COC(=O)[C@@H]1Cc2ncn(C)c2CN1S(=O)(=O)c1ccc(F)cc1 | x | x | x | x | x | 56µM*
Cc1nc(-c2cccs2)c(CCC(=O)N2CCN(c3cccc(Cl)c3)CC2)s1 | x | x | x | x | x | -28%
CC(NCC1COc2ccccc2O1)C1COc2ccccc2O1 (configuration not stated) | -6% | 3% | -7% | x | x | u
Cc1ccc2sc(N(CCCN(C)C)C(=O)c3ccc(S(=O)(=O)N(C)Cc4ccccc4)cc3)nc2c1C | 8% | -1% | 0% | 7% | -10% | 28µM*
Fc1cccc(-c2cc3nc(-c4ccccc4)cc(N4CCC5(CC4)OCCO5)n3n2)c1 | u | u | -2% | x | u | 0%
COc1ccc2cc(C(N)=O)c(=Nc3ccccc3)oc2c1 | -4% | 0% | 0% | 0% | x | -22%
Cc1csc2nc(=O)c3ccccc3n12 | 0% | u | -2% | 1% | 11µM* | -12%
CCOC(=O)C1CCCCN1Cc1cccc(Oc2ccccc2)c1 (configuration not stated) | 3% | -3% | -3% | x | x | 14µM*
